From PubChem BioAssay (EPA / NIEHS) come the findings set out here.

A word on the AC50: it is the midpoint of the concentration-response curve, whichever way the signal moves.

Molecules are shown by their SMILES. Where a structure was tested more than once in an assay, its records may differ in their call. Active and inactive are the calls of the source. Rule for the calls: active = hit-call score of the fitted dose curve at least 0.9, where 1 is the maximum; inactive = score below 0.9.

A short description of this assay: CCTE_Shafer_MEA_acute_cross_correlation_HWHM: CCTE's Neural Acute Assay for Cross Correlation at Half Width at Half Maximum, Shafer Lab (AID 2284026). As for the experimental part: CCTE_Shafer_MEA_acute assay is conducted using Axion Biosystems 48 well microelectrode array (MEA) plates and Maestro recording system. Each well of the MEA plate contains a grid of 16 microelectrodes embedded in the culture surface. Electrically active cells, such as neurons, can be cultured over the electrodes, and electrical activity in these cells can be recorded extracellularly. The spontaneous firing of neurons is captured from each electrode on a microsecond timescale providing both temporally and spatially precise data. […] The CCTE_Shafer_MEA_acute assay uses primary cultures of rat cortical neurons. As these cultures mature over time, neural networks develop functional activity and form cohesive networks in which electrical activity can be highly coordinated. Baseline 40-minute recordings are made on days post-plating 13 or 15, followed by a secondary 40-minute recording after chemical exposure.CCTE_Shafer_MEA_acute_cross_correlation_HWHM is a component of the CCTE_Shafer_MEA_acute assay. It measures the distance along the x-axis (phase lag) from the left half maximum height to the center of the cross-correlogram of action potential firing during a recording in a microelectrode array (MEA) using Axion Biosystems Maestro 768 channel amplifier with the AxIS adaptive spike detector. Smaller values indicate a narrower correlogram (greater synchrony). The recordings before and after chemical treatment are used to calculate a percent change in the half width at half maximum of the cross-correlogram in each well.Data from the assay component CCTE_Shafer_MEA_acute_cross_correlation_HWHM was analyzed into 1 assay endpoint. This assay endpoint, CCTE_Shafer_MEA_acute_cross_correlation_HWHM, was analyzed in the negative analysis fitting direction relative to DMSO as the negative control and baseline of activity. Using a type of functional reporter, gain or loss-of-signal activity can be used to understand electrical activity.
Spontaneous activity in the cortical cultures was recorded using an Axion Biosystems Maestro 768 channel amplifier and Axion Integrated Studios (AxIS) v1.8 (or later) software. The amplifier recorded from all channels simultaneously (gain = 1200 x; sampling rate = 12.5 kHz/channel): raw signals were filtered with a Butterworth band-pass filter (300-5000 Hz), which filters out slower local field potentials leaving only fast potentials, i.e., "spikes", arising from extracellular currents associated with action potentials (Pine 2006; Wheeler and Nam 2011). On-line spike detection of filtered signals was conducted with the AxIS adaptive spike detector, using a threshold of 8x the root mean squared (rms) noise on each channel. Any electrodes with rms noise levels greater than 5 uV were grounded (e.g., no data were recorded). Once grounded, an electrode was grounded for the duration of the experiment. All recordings were conducted at 37 C. Wells were deemed usable if on the day of the exposure >/= 10 electrodes were active (defined as >/= 5 spikes/min). On DIV 13 or 15, a minimum of three wells from one cortical culture preparation were treated with each compound (0.03-40 uM). Prior to recording baseline activity, each mwMEA plate was placed in the Maestro at 37 C and allowed to sit for 20 min while firing rates stabilized. Baseline activity (40 min) was recorded before the addition of each compound. An additional 40 min of spontaneous activity was recorded in the presence of each compound. Changes in network parameters relative to baseline were assessed following compound treatment.
For the molecule `CC(C)CCCC(C)(C)O`, the outcome was inactive.
Consider `CC/C(=C(\c1ccccc1)c1ccc(OCCN(C)C)cc1)c1ccccc1`, for which the outcome was inactive and the AC50 was 16.4 µM (active).
In the case of `CC(=O)c1ccc(C)cc1`, the call was inactive.
On the same count and under the same terms, then `c1ccc(OCCOc2ccccc2)cc1`, with “inactive”; and `CCn1cc(C(=O)O)c(=O)c2ccc(C)nc21`, with “inactive”.
Take `CCCO[Si](OCCC)(OCCC)OCCC`: the concentration at half-maximal activity (AC50) is 0.0212 µM (active).
Turning to `CC(C)(CO)CO`, the call was inactive.
For the molecule `O=C(c1ccc(OCCN2CCCCC2)cc1)c1c(-c2ccc(O)cc2)sc2cc(O)ccc12`, the AC50 was 32.7 µM (active).
For the molecule `CCCCN(CCO)CCO`, the molecule was classed as inactive.
On the same count and under the same terms, then `N[C@@H](CCC(=O)O)C(=O)O`, with “inactive”.
For the molecule `CCCCOCCOCCO`, the molecule was called inactive.
